# Experimental data from PubChem BioAssay (Tox21).
# Results filed as inconclusive are left out. Where a call stands in place of a potency, no number is given. Activity calls are given as the source filed them. Calls follow the shape of the dose curve; as a rule, active = well fitted cell-killing curve with a large enough effect in the repeat runs; inconclusive = weak or mixed curves, or effect the other way; inactive = flat fitted curve, though single readings scatter.
# Tests used:
# [1] = cAMP Responsive Elements (CRE) small molecule antagonists, cell-based qHTS assay: qHTS cell viability counter screen (AID 2060913); also: nearly all actives have a fitted effect of over 40% in size
# Procedure, shortened: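 CRE-bla HEK293T cells were seeded in assay medium with 10% dialyzed FBS, incubated 18 hrs at 37 C, then exposed to compounds plus 0.25 uM final NKH477 for 3 hrs. Viability was read by CellTiter-Glo luminescence after 30 min, in the same wells.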
# [2] = cAMP Responsive Elements (CRE) small molecule agonists, cell-based qHTS assay: qHTS cell viability counter screen (AID 2060914);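 also: viability read after 3 h of compound exposure; nearly all actives have a fitted effect of over 50% in size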
# Procedure, shortened: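 CRE-bla HEK 293T cells, plated 18 h at 37 °C, were exposed to compounds for 3 h at 37 °C/5% CO2. Viability was then measured in the same wells by CellTiter-Glo luminescence after 30 min at room temperature.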
SMILES,Potency [1],Potency [2]
Cc1c(C(=O)c2c[nH]n(C)c2=O)ccc(S(C)(=O)=O)c1C1=NOCC1,inactive,inactive
Cc1cc(Cl)c(C)cc1Cl,inactive,inactive
C/C=C/c1ccc(O)c(OC)c1,inactive,inactive
CC(=O)CC(=O)OC(C)(C)C,inactive,inactive
CC(C)CC(=O)O,inactive,inactive
CC(C)OCCO,inactive,inactive
CN(C)c1ccc(N=Nc2ccccc2C(=O)O)cc1,inactive,inactive
CCCCCCCC/C=C/C(=O)O,inactive,inactive
CC/C=C\CCOC(=O)CCCCC,inactive,inactive
O=C[C@H](O)[C@H](O)[C@H](O)CO,inactive,inactive
CCNC(=O)C1CC(C)CCC1C(C)C (centres undefined),inactive,inactive
CCCC(C)CO (centres undefined),inactive,inactive
